Source: PubChem BioAssay (NCI)
Compounds without any hit were thinned out: in the full panel of roughly 83,000, 20% have a hit.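 For each line, cells grew in 96-well plates with the test compound present at a single concentration for 48 hours.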 Active and inactive are the calls of the source. The calls were made as follows: active = growth percent below 10; inactive = the rest.

What was measured:
Assay in all cases: NCI-60 one-dose screen, 48 h (100 = growth as untreated, 0 = no growth, -100 = all killed)
Settings in all cases: 10 µM unless noted
[1] = tested on: NCI-H23 lung
[2] = tested on: NCI-H226 lung
[3] = tested on: NCI-H322M lung
[4] = tested on: HOP-62 NSCLC
[5] = tested on: NCI-H460 lung
[6] = tested on: HOP-92 NSCLC
[7] = tested on: NCI-H522 lung
[8] = tested on: A549/ATCC NSCLC
[9] = tested on: 786-0 renal
[10] = tested on: COLO 205 colon
[11] = tested on: DU-145 prostate
[12] = tested on: K-562 leukemia
[13] = tested on: MALME-3M melanoma
[14] = tested on: MDA-MB-231 breast
[15] = tested on: RXF 393 renal
[16] = tested on: SF-268 CNS
[17] = tested on: SF-295 CNS
[18] = tested on: SF-539 CNS
[19] = tested on: UACC-257 melanoma
[20] = tested on: M14 melanoma

Measured: growth

CC12CCCC(CC(=O)c3[nH]c4ccccc4c31)C2 (stereo not given)
active: [5] 7.52% | [7] 2.33% | [10] 7.12% | [11] -15.6% | [15] -21.7% | [18] -19.1% | [20] 3.66%
inactive: [1] 33.5% | [2] 60.8% | [3] 35.7% | [4] 28.2% | [6] 47% | [8] 27.7% | [9] 41.4% | [12] 11.2% | [13] 36.4% | [14] 37.9% | [16] 63.7% | [17] 15.1% | [19] 66.1%

COc1cc([N+](=O)[O-])c2ncccc2c1O
active: [1] -9.28% | [2] 5.16% | [3] 2.58% | [4] 5.92% | [5] 2.09% | [8] -16.5% | [10] -67.8% | [11] 8.92% | [13] -25.9% | [17] 3.61% | [20] -23.9%
inactive: [6] 79.4% | [7] 42.5% | [9] 108% | [12] 130% | [14] 98.6% | [15] 93.3% | [16] 88.2% | [18] 24.3% | [19] 48%

CC(C)(C)n1cc(-c2ccnc(NCCCNS(=O)(=O)c3ccc(F)cc3)c2)c(-c2cccc(O)c2)n1
inactive: [1] 57.9% | [2] 51.2% | [3] 60.5% | [4] 74% | [5] 18.3% | [6] 60.3% | [7] 39.1% | [8] 40% | [9] 22.6% | [10] 13% | [11] 63.4% | [13] 38.1% | [14] 33.2% | [15] 38.7% | [16] 51.4% | [17] 26.8% | [18] 28.4% | [19] 50.1% | [20] 29%
active: [12] 9.04%

N=c1ccc2nc3ccc(N)cc3sc-2c1
inactive: [1] 12.8% | [2] 87.8% | [3] 51.6% | [4] 15% | [5] 43.6% | [6] 40.6% | [7] 12.8% | [9] 59.1% | [11] 89.4% | [12] 26.6% | [13] 31.8% | [14] 17% | [15] 73.5% | [16] 39.7% | [17] 35.5% | [20] 13.8%
active: [8] 7.01% | [10] 0.589% | [18] 2.29% | [19] 2.21%

COc1ccc(Nc2[nH]n3c(=O)cc(C)nc3c2C(N)=O)c(OC)c1
inactive: [1] 100% | [2] 97.4% | [3] 96% | [4] 85.9% | [5] 105% | [6] 73.1% | [7] 84.9% | [8] 89.5% | [9] 99.1% | [10] 102% | [11] 112% | [12] 101% | [13] 126% | [14] 84.9% | [15] 98.1% | [16] 97.8% | [17] 102% | [18] 91.2% | [19] 85.1% | [20] 106%

COc1ccc2c(c1)cn1c3ccc(OC)cc3[nH]c(=O)c21
active: [2] 5.93% | [3] -45.3% | [4] 5.85% | [5] -51% | [7] -44.9% | [8] -57% | [9] -88.3% | [10] -61.3% | [11] -87.1% | [12] -28.1% | [14] -86.9% | [15] -82.2% | [16] -14% | [17] -84.9% | [18] -84.9% | [20] -65.1%
inactive: [1] 33.3% | [6] 28.4% | [13] 42.1% | [19] 54.7%

O=C(C1=Cc2cc3ccccc3n2Cc2cnnn21)c1ccccc1
active: [7] 9.68%
inactive: [1] 73.6% | [2] 78.1% | [3] 80.6% | [4] 39.2% | [5] 30.9% | [6] 55.1% | [8] 58.5% | [9] 69.1% | [10] 58.8% | [11] 85.6% | [12] 21.4% | [13] 76.9% | [14] 54.3% | [15] 54.6% | [16] 58.8% | [17] 56.3% | [18] 57.8% | [19] 74.6% | [20] 22.2%

Cc1cc(N/N=C/c2nc(-c3ccc(Br)cc3)oc2C)c2cc(Br)ccc2n1
inactive: [1] 103% | [2] 113% | [3] 82.8% | [4] 105% | [6] 78.8% | [7] 48% | [8] 32.8% | [9] 29.2% | [10] 99.7% | [11] 34.6% | [13] 17.4% | [14] 55.9% | [15] 92.8% | [16] 75.1% | [17] 96.7% | [18] 89% | [19] 95.8% | [20] 57.5%
active: [5] -13.1% | [12] -29.2%

C/C=C(\C)C(C(=O)NC1CCCCC1)N(C(=O)C1CCc2cc(F)ccc2O1)c1ccc(Cl)cc1 (stereo not given)
inactive: [1] 103% | [2] 93.7% | [3] 110% | [4] 93.6% | [5] 104% | [6] 108% | [7] 92% | [8] 96.2% | [9] 101% | [10] 106% | [11] 108% | [12] 99.7% | [13] 109% | [14] 103% | [15] 109% | [16] 97.2% | [17] 97.5% | [18] 98.2% | [19] 98.8% | [20] 103%

CC(C)(C)N1CCC1C(N)=O (stereo not given)
inactive: [1] 86% | [2] 118% | [3] 125% | [4] 96.8% | [5] 104% | [6] 100% | [7] 172% | [8] 99% | [9] 29.6% | [10] 106% | [11] 108% | [12] 97.7% | [13] 90.3% | [14] 112% | [15] 103% | [16] 102% | [17] 106% | [18] 97.7% | [19] 96% | [20] 78.6%

FC(F)(F)c1ccccc1-c1cn2c(ccc3ccccc32)n1
inactive: [1] 85.3% | [2] 77.5% | [3] 96.1% | [4] 60.4% | [5] 85.3% | [6] 79.9% | [7] 49% | [8] 80% | [9] 94.9% | [10] 102% | [11] 104% | [12] 29.8% | [13] 65.1% | [14] 69.5% | [15] 84.4% | [16] 90.3% | [17] 62.1% | [18] 78.6% | [19] 70.3% | [20] 60.3%

Cc1cc(N/N=C/c2nc(-c3ccc(Br)cc3)oc2C)c2cc(Cl)ccc2n1
active: [12] -17.6%
inactive: [1] 101% | [2] 84.7% | [3] 91.9% | [4] 107% | [5] 12.8% | [6] 72% | [7] 76.5% | [8] 65.5% | [9] 34.1% | [10] 104% | [11] 60.7% | [13] 55.6% | [14] 67.2% | [15] 85.5% | [16] 80% | [17] 101% | [18] 98.5% | [19] 95.6% | [20] 40.8%

CC(C)CC1NC(C)(C)CO1 (stereo not given)
inactive: [1] 105% | [2] 107% | [3] 121% | [4] 95.9% | [5] 107% | [6] 98% | [7] 89.8% | [8] 103% | [9] 109% | [10] 108% | [11] 117% | [12] 125% | [13] 124% | [14] 106% | [15] 109% | [16] 102% | [17] 131% | [18] 126% | [19] 112% | [20] 110%

Cc1ccc(C(=O)C2=Cc3cc4ccccc4n3Cc3cnnn32)cc1
inactive: [1] 100% | [2] 98.1% | [3] 95.9% | [4] 87.4% | [5] 108% | [6] 86% | [7] 64.5% | [8] 99.2% | [9] 94.6% | [10] 111% | [11] 113% | [12] 75.1% | [13] 116% | [14] 95.5% | [15] 95.3% | [16] 101% | [17] 114% | [18] 111% | [19] 98.8% | [20] 115%

O=C(Nc1ccc2c(c1)OCCO2)C(=O)c1c[nH]c2ccccc12
active: [5] 8.62% | [6] 1.01% | [7] -40.4% | [11] 7.38% | [18] -6.87%
inactive: [1] 24.5% | [2] 82.7% | [3] 54.3% | [4] 42.9% | [8] 47.7% | [9] 59.7% | [10] 10.2% | [12] 12.2% | [13] 46.6% | [14] 28.9% | [15] 24.3% | [16] 46.1% | [17] 23.8% | [19] 70.7% | [20] 19.9%

COc1ccc(-n2c(=O)sc3c(Cl)nc(C)nc32)c(OC)c1
inactive: [1] 79.8% | [2] 99.4% | [3] 96.5% | [4] 86.1% | [5] 57.4% | [6] 76.9% | [7] 78.5% | [8] 98.7% | [9] 99.2% | [10] 99.4% | [11] 84.3% | [12] 24.9% | [13] 101% | [14] 80.4% | [15] 93.5% | [16] 63.3% | [17] 104% | [18] 105% | [19] 85.1% | [20] 75.7%
